Assay outcomes from PubChem.
The sample as a whole holds a higher share of hits than the screen did.
Epigenetic reg: epigenetic control regulation, reporter derepression; murine LDR cells, GFP reporter derepression, 30 h; Potency, µM (doses to about 53.9 µM), for the others: top-dose GFP activation, actives largely listed as activators; 0.2% of 280,000 active; note: % of control where 0% means no effect; nearly all actives have a fitted effect of over 60% in size
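In this reporter-derepression format, murine cells bearing a silenced integrated CMV-GFP locus incubate with test compound (30 h, 37 C), then are washed and imaged; fluorescent objects of 20–120 um count as induced cells.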
PINK1 expr mod: changes PINK1 expression. 0.2% of 410,000 active. Potency, µM (doses to about 76.6 µM), for inactives: top-dose activation (PINK1 increase), actives largely listed as activators. PINK1 immunofluorescence, high-content cytometry, 24 h; active = well fitted activation curve with a large enough effect; inconclusive = small, poorly fitted or top-dose-only effect; cell line not stated here; note: % of control where 0% means no effect; nearly all actives have a fitted effect of over 65% in size
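Cells are seeded, rested 12 hours, then given compound at five concentrations or DMSO for 24 hours. After fixation, blocking and antibody staining, PINK1 amount and mitochondrial localization are scored; CCCP serves as control.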
PTAP TSG101 blk: blocks PTAP/TSG101 interaction to inhibit HIV-1 budding; Fluorescence polarization, FITC-PTAP peptide / Tsg101 binding; Potency, µM (top dose mostly 115 µM), for the others: at the highest dose activity change, negative = inhibition, hits mostly inhibitors; 340,000 tested, under 10 active; AID 493005; active = well fitted inhibition curve with a large enough effect in the main read-out, with a control signal flat, not every such curve was filed as active; inconclusive = small, poorly fitted or top-dose-only effect, or effect the other way, or a change in a side signal; inactive = no such curve, though single readings can be large or run the other way; note: % of control where 0% means no effect
Target sequence (Q99816 whole entry, looked up): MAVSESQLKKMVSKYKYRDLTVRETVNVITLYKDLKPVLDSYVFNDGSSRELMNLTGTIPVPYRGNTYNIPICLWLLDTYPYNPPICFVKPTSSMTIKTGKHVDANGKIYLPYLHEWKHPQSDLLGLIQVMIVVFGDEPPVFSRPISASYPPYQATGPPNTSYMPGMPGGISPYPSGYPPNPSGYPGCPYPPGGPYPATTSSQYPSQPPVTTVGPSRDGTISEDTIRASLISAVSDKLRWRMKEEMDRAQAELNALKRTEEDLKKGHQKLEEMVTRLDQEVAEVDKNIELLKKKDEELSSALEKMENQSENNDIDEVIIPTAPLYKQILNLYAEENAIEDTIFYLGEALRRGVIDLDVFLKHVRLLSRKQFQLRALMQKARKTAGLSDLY
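Fluorescence polarization binding of Tsg101 binding domain (10 uM final) to FITC-labeled PTAP peptide (50 nM final) in HEPES pH 7.5 buffer with NaCl, Tween 20, EDTA, TCEP. Compounds added before peptide; binding 20 min at RT.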
HTT aggregate: mutant huntingtin aggregation inhibition; PC12 HttQ103-GFP aggregates, Acumen cytometry, 40 h; Potency, µM (top dose mostly 46.1 µM), for inactives: top-dose activity change, negative = inhibition, most hits filed as inhibitors; 1.1% of 220,000 active; AID 1688; note: % is set by controls: 0 for no effect and ±100 for the full control effect; nearly all actives have a fitted effect of over 60% in size
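Huntingtin Q103 exon 1–GFP aggregates in induced PC12 cells (100 nM tebufenozide) were quantified by cytometry from lysates, with compounds dosed in titration.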
Anesthetic bind: candidate novel general anesthetic via apoferritin binding | P02791 | apoferritin/1-aminoanthracene competitive binding, fluorescence | Potency, µM (series often up to 77.5 µM), without a hit: top-dose activity change, negative = displacement, usual class: inhibitors | 0.074% of 350,000 active | AID 485281; note: % is set by controls: 0 for no effect and ±100 for the full control effect; nearly all actives have a fitted effect of over 20% in size
Target sequence (P02791 2-175 limits assumed): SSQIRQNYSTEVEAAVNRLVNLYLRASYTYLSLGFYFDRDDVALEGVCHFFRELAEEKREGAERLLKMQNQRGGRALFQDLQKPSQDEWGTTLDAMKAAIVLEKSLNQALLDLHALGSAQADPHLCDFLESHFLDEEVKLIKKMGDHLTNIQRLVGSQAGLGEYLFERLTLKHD
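Horse-spleen apoferritin (10 uM) was mixed with 50% saturated 1-aminoanthracene in PBS, exposed to compounds for 10 min at room temperature, and read for fluorescence (ex 380 nm, em 535 nm). Competitive displacement was fitted with a four-parameter Hill equation.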
HTT ATP protect: protects HTT-Q103 PC12 cells, measured by ATP; PC12 HTT-Q103 induced, cytoprotection, ATP luminescence, 40 h; Potency, µM (titrated, usually from 56.4 µM), inactives show cytoprotection (ATP increase), most hits filed as activators; 0.14% of 230,000 active; AID 1471; note: % of control where 0% means no effect; nearly all actives have a fitted effect of over 45% in size
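Cells were plated at 1500 per well in phenol red-free DMEM with 5% equine and 5% calf serum. Tebufenozide (100 nM final) and compounds were added, then ATPlite reagent, and luminescence was read.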
* hit, by the source's call; ? = inconclusive; / = not tested or not shown; [ ] = another dose, or the depositor's remark. Unless noted, calls come from the whole dose curve; as a rule, active = well fitted curve in the direction sought with a large enough effect; inconclusive = small, poorly fitted or top-dose-only effect, or another doubt; inactive = no such curve, though single readings can be large; an effect the other way counts as inactive or inconclusive. Potency is the fitted concentration of half-maximal effect.

SMILES	Epigenetic reg	PINK1 expr mod	PTAP TSG101 blk	HTT aggregate	Anesthetic bind	HTT ATP protect
COCCN1C=C(C(=O)OC)C(c2cc3c(cc2Br)OCO3)C(C(=O)OC)=C1	1%	4µM*	-8%	0%	0%	-17%
CC1CCN(C(=O)COc2ccc(Nc3ccccc3)cc2)CC1	1%	0%	-4%	14%	?	-13%
CCCC[n+]1c(/C=C/c2c(OC)cc(OC)cc2OC)ccc2ccccc21	/	5.6µM*	/	/	/	/
O=C(Nc1ccc(N2CCN(C(=O)c3ccccc3)CC2)c(Cl)c1)c1ccc(Br)o1	-1%	-16%[38.3 µM]	-8%	11µM*	1%	-69%
Cc1cc(C(=O)NCc2nc(-c3ccccc3NC(=O)C3CCCO3)oc2C)nc(C)n1 (centres undefined)	/	0%	/	/	/	/
COCCN(C)C(=O)c1cnn(-c2nccc(-c3cc(C)sc3C)n2)c1C	/	0%	/	/	/	/
CCOc1ccccc1N(C)C(=O)Cn1cnc2onc(-c3ccc(F)cc3)c2c1=O	-1%	0%	/	/	?	/
O=C(CSc1c2c(nc3cc(Cl)ccc13)CCCC2)NCc1ccccc1Cl	3%	4%	/	/	-7%	/
COc1ccccc1C(=O)Nc1cccc(N2CCC(NCc3cnn(-c4ccccc4)n3)CC2)c1	/	2%	/	/	/	/
Nc1ccc(-c2nc3ccc([N+](=O)[O-])cc3[nH]2)cc1	-1%	2%	0%	4%	-24%	-53%[10 µM]
C[n+]1ccccc1/C=C/c1ccc([N+](=O)[O-])cc1	/	11%	-4%	/	7%	/
O=C(NCC1(N2CCOCC2)CCCCC1)c1cnn(-c2nccc(-c3cccs3)n2)c1C1CC1	/	2%	/	/	/	/
On1onc2c3cc(-c4ccccc4)nc3ccc21	16µM*	12%	-1%	-14%	?	-3%
COc1cccc(-c2ccnc(-n3ncc(C(=O)NCC4(N5CCCCC5)CCCC4)c3C)n2)c1	/	1%	/	/	/	/
COC(=O)c1cccc(S(=O)(=O)N(Cc2ccco2)Cc2cc3cc(OC)c(OC)cc3[nH]c2=O)c1	1%	2%[38.3 µM]	-6%	21%	-3%	-5%
O=C1CC(SCc2nc3ccccc3[nH]2)C(=O)N1c1cccc(F)c1 (centres undefined)	-2%	0%	0%	4µM*	-6%	?
O=C(NCCC1=CCCCC1)C(=O)NCC(c1ccco1)N1CCN(c2ccccc2)CC1 (centres undefined)	5%	13µM*	0%	8%	-6%	-14%[10 µM]
N#Cc1nc(-c2ccc(OCc3ccccc3)cc2)oc1NCc1cccnc1	-4%	4%	-5%	13µM*	-2%	-68%[0.074 µM]
COC(=O)c1c(OCc2cccnc2)cc(=O)n2c1CCN(Cc1cc3c(cc1Cl)OCO3)CC2	/	1%	/	/	/	/
O=c1[nH]c2ccccc2n1CCCSc1cnc2ccccc2n1	0%	0%	-8%	11µM*	56%	-11%
CCS(=O)(=O)N1CCC(c2nc(-c3ccc(C(F)(F)F)cc3)no2)CC1	-5%	0%[38.3 µM]	0%	11µM*	-10%	-38%
CN1CC=C2C(C#N)=C(N)C(C#N)(C#N)C(c3ccsc3)C2C1 (centres undefined)	0%	10µM*	-16%	9%	74%	-23%
Cc1cccc(C(=O)NCc2nc(-c3cccc(NC(=O)C4CCCN(C)C4)c3)oc2C)n1 (centres undefined)	/	-1%	/	/	/	/
C=CC[n+]1ccc2ccccc2c1C	0%	-1%	-1%	-31%	-8%	?
COc1cc(-c2cc(C)c3cccc(OC)c3n2)cc2c1OCCN(C(=O)Cn1nc(C)cc1C)C2	/	0%	/	/	/	/
SMILES	Epigenetic reg	PINK1 expr mod	PTAP TSG101 blk	HTT aggregate	Anesthetic bind	HTT ATP protect
COc1ccccc1Nc1nnc(SCC(=O)NC(=O)Nc2ccc3c(c2)OCCO3)s1	2%	11µM*	2%	-1%	-2%	5%[10 µM]
COc1cccc(Nc2nc(NCCO)c3ccccc3n2)c1	3%	-1%	0%	8.9µM*	-22%	-55%
O=C1S/C(=C\c2ccc(O)c([N+](=O)[O-])c2)C(=O)N1c1ccccc1Cl	-5%	?	-3%	-5%[9.22 µM]	13µM*	18%[10 µM]
O=C1C(Cl)=C(Nc2ccccc2)C(=O)c2ccccc21	-2%	-2%	-1%	13µM*	-10%	-39%[10 µM]
COc1cc(OC)c(OC)cc1CN1CCC(n2cc(C(=O)N3CCCCC3)nn2)CC1	/	1%	/	/	/	/
O=C(Nc1nccs1)c1cccc(N2C(=O)c3cccc4c([N+](=O)[O-])ccc(c34)C2=O)c1	13µM*	4%	-11%	?	-12%	-10%[10 µM]
CCc1c(C)nc2ncnn2c1Nc1ccc(C(C)=O)cc1	-1%	-1%	1%	7%	-8%	3%
O=C(N/N=C/c1cc(Br)ccc1O)c1cccc(N2CCCC2=O)c1	1%	4%	-1%	2.2µM*	-10%	/
COc1cccc(NC(=O)c2sc3nc(C)c(C(=O)Nc4ccc(C)cc4C)c(-c4ccco4)c3c2N)c1	1%	3%	/	/	92%	/
COc1ccc2ccccc2c1CN1CCc2nnc(CNC(=O)c3cccc(F)c3)n2CC1	/	1%	/	/	/	/
OC1(c2cccnc2)CCN(Cc2ccc3c(c2)CN(Cc2cccc4nccnc24)CCO3)CC1	/	0%	/	/	/	/
CC(=O)Nc1ccc(S(=O)(=O)N2CCCc3ccccc32)cc1	2%	3.2µM*	-7%	-31%	-7%	-42%
O=C(O)CN(CC(=O)O)Cc1cc2c(-c3ccccc3C(=O)O)c3cc(CN(CC(=O)O)CC(=O)O)c(=O)cc-3oc2cc1O	?	/	/	0.18µM*	336%	/
CCCCN1C(=O)/C(=C/C=C2\Oc3ccccc3N2CC)SC1=S	1µM*	?	?	?	-18%	-6%[10 µM]
O=C1S/C(=C\c2ccc(O)c([N+](=O)[O-])c2)C(=O)N1Cc1cccc([N+](=O)[O-])c1	1%	40µM*	-4%	0%[9.22 µM]	-14%	-8%[10 µM]
Cc1ccc2cc3c(N)c(C(=O)Nc4c(C)[nH]c(=O)[nH]c4=O)sc3nc2c1	?	32µM*	?	?	-13%	6%[10 µM]
CN(c1ccccc1)c1ccc(/C=C/[N+](=O)[O-])cc1	-2%	0%	-4%	-5%	-8%	-32%[10 µM]
Cc1ccc(-c2nnc(Nc3ccc(Br)cc3)c3ccccc23)cc1S(=O)(=O)N1CCOCC1	-1%	1%	/	/	165%	/
CN(C)c1nc(=NCc2ccco2)ss1	?	0%	-2%	0.89µM*	-11%	-92%[10 µM]
c1csc(-c2csc3ncnc(NCCCN4CCOCC4)c23)c1	0%	2%[38.3 µM]	-13%	7.9µM*	2%	26%[1.9 µM]
CNC(=O)c1nnsc1S(=O)(=O)c1ccc(Cl)cc1	2%	0%	-4%	3.2µM*	?	-140%
